Data: PubChem BioAssay AID1159580 (chemical genetic matrix, 2015)
Several values for one entry are separate records, joined by “and”; a condition that tells them apart may be missing. Equal values may be shown once. Hit rate of the full screen: of about 5,500 compounds, about 2,000 (36%) were called active. Another 18% or so got no clear call; they are omitted. Rule as the data show it: active = normalized growth mostly below about 0.91 (no sharp cut-off); inconclusive = no clear call, values can overlap the other calls; inactive = mostly above about 0.92. The list shows a part of the results.

Experiment: chemical genetic growth profiling, strain panel (AID 1159580);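 also: tested at 20 µM; growth read once vehicle control cultures reached saturation at 30 °C; 1 = growth at the plate median or of vehicle wells; lower values mean less growth of the strain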
Settings: S. cerevisiae deletion strains, growth OD
[1] = locus YPL055C, strain LGE1, active compounds read low
[2] = locus YPL241C, strain CIN2, active compounds read low

Measured: normalized growth

Cc1cc(C)c(NC(=O)C[C@H](CC(=O)O)c2cccc3ccccc23)c(C(=O)N2CCC3(CCCC3)CC2)c1
inactive: locus YAL040C, strain CLN3, active compounds read low 1.01 | locus YCL061C, strain MRC1 (second series), active compounds read low 0.986 | locus YDR363W, strain ESC2, active compounds read low 0.973 | locus YER002W, strain NOP16, active compounds read low 0.975 | locus YGR078C, strain PAC10, active compounds read low 0.972 | locus YGR229C, strain SMI1, active compounds read low 1.01 | locus YMR263W, strain SAP30, active compounds read low 0.995 | locus YNL175C, strain NOP13, active compounds read low 0.976 | locus YNL197C, strain WHI3, active compounds read low 0.964 | locus YNL224C, strain SQS1, active compounds read low 0.977 | locus YNL322C, strain KRE1, active compounds read low 0.99 | locus YOR083W, strain WHI5 (second series), active compounds read low 0.977 | [1] 0.972 | [2] 0.987

CC(C)(C#N)O[C@@H]1O[C@H](CO)[C@@H](O)[C@H](O)[C@H]1O
inactive: locus YAL013W, strain DEP1, active compounds read low 1 | locus YAL021C, strain ccr4, active compounds read low 1.01 | locus YAL026C, strain drs2, active compounds read low 1 | locus YAL030W, strain snc1, active compounds read low 1 | locus YBL061C, strain skt5, active compounds read low 0.998 | locus YBR009C, strain hhf1, active compounds read low 1 | locus YBR021W, strain FUR4, active compounds read low 1.1 | locus YBR023C, strain chs3, active compounds read low 1 | locus YBR171W, strain sec66, active compounds read low 1.01 | locus YBR229C, strain ROT2, active compounds read low 0.997 | locus YBR231C, strain swc5, active compounds read low 0.998 | locus YBR279W, strain paf1, active compounds read low 1.01 | locus YCL011C, strain gbp2, active compounds read low 1.01 | locus YCL016C, strain dcc1, active compounds read low 1 | locus YCL029C, strain bik1, active compounds read low 0.993 | locus YCL069W, strain vba3, active compounds read low 0.997 | locus YCR088W, strain abp1, active compounds read low 1.01 | locus YDL005C, strain med2, active compounds read low 0.993 | locus YDL035C, strain GPR1, active compounds read low 1.02 | locus YDL040C, strain nat1, active compounds read low 1.01 | locus YDL074C, strain BRE1, active compounds read low 1.02 | locus YDL101C, strain DUN1, active compounds read low 1.01 | locus YDL185W, strain tfp1, active compounds read low 0.983 | locus YDL192W, strain arf1, active compounds read low 0.988 | locus YDR001C, strain nth1, active compounds read low 1.01 | locus YDR069C, strain doa4, active compounds read low 1.03 | locus YDR101C, strain arx1, active compounds read low 0.997 | locus YDR137W, strain rgp1, active compounds read low 1.02 | locus YDR150W, strain NUM1, active compounds read low 1.02 | locus YDR159W, strain sac3, active compounds read low 0.965 | locus YDR162C, strain NBP2, active compounds read low 1.05 | locus YDR195W, strain ref2 0.98 | locus YDR297W, strain sur2, active compounds read low 1.01 | locus YDR318W, strain mcm21, active compounds read low 1 | locus YDR334W, strain swr1, active compounds read low 1 | locus YDR335W, strain msn5, active compounds read low 1 | locus YDR388W, active compounds read low 0.992 | locus YDR392W, strain spt3, active compounds read low 1.02 | locus YDR502C, strain sam2, active compounds read low 0.998 | locus YEL003W, strain gim4, active compounds read low 1.01 | locus YEL037C, strain rad23, active compounds read low 1.01 | locus YEL061C, strain CIN8 (second series), active compounds read low 1.02 | locus YEL061C, strain CIN8, active compounds read low 1 | locus YER015W, strain faa2, active compounds read low 0.998 | locus YER016W, strain bim1, active compounds read low 0.999 | locus YER110C, active compounds read low 0.985 | locus YER111C, strain swi4, active compounds read low 1.01 | locus YER155C, strain BEM2 (second series), active compounds read low 1.02 | locus YER155C, strain BEM2, active compounds read low 0.99 | locus YER167W, strain BCK2, active compounds read low 1.01 | locus YFR010W, strain ubp6, active compounds read low 1.01 | locus YGL078C, strain dbp3, active compounds read low 0.989 | locus YGL086W, strain mad1, active compounds read low 0.997 | locus YGL167C, strain pmr1, active compounds read low 1 | locus YGL173C, strain kem1, active compounds read low 1 | locus YGL227W, strain vid30, active compounds read low 1 | locus YGL240W, strain doc1, active compounds read low 1.01 | locus YGL248W, strain PDE1, active compounds read low 1.01 | locus YGL253W, strain hxk2, active compounds read low 1 | locus YGR135W, strain pre9, active compounds read low 0.975 | locus YGR252W, strain gcn5, active compounds read low 0.979 | locus YHR013C, strain ard1, active compounds read low 0.996 | locus YHR027C, strain rpn1, active compounds read low 0.984 | locus YHR030C, strain SLT2, active compounds read low 0.997 and 1.06 | locus YHR079C, strain IRE1 (second series), active compounds read low 0.994 | locus YHR079C, strain IRE1, active compounds read low 1.07 | locus YHR094C, strain hxt1, active compounds read low 0.984 | locus YHR129C, strain ARP1, active compounds read low 1 | locus YHR142W, strain chs7, active compounds read low 1 | locus YHR200W, strain rpn10, active compounds read low 0.995 | locus YIL066C, strain RNR3, active compounds read low 1.02 | locus YIL073C, strain SPO22, active compounds read low 1 | locus YIL125W, strain kgd1, active compounds read low 1 | locus YIR030C, strain dcg1, active compounds read low 0.998 | locus YJL092W, strain hpr5, active compounds read low 1 | locus YJL095W, strain BCK1 (second series), active compounds read low 1.01 | locus YJL095W, strain BCK1, active compounds read low 1.05 and 0.974 | locus YJL115W, strain asf1, active compounds read low 0.999 | locus YJL129C, strain trk1, active compounds read low 1.03 | locus YJL134W, strain LCB3, active compounds read low 0.993 | locus YJL154C, strain vps35, active compounds read low 1.01 | locus YJL164C, strain tpk1, active compounds read low 1 | locus YJL166W, strain qcr8, active compounds read low 1.01 | locus YJL168C, strain set2, active compounds read low 1 | locus YJL187C, strain SWE1 (second series), active compounds read low 1.03 | locus YJL187C, strain SWE1, active compounds read low 1 | locus YJR043C, strain POL32, active compounds read low 1.02 | locus YJR066W, strain TOR1, active compounds read low 0.981 | locus YJR075W, strain HOC1, active compounds read low 1.02 | locus YKL009W, strain mrt4, active compounds read low 0.982 | locus YKL068W, active compounds read low 0.998 | locus YKL085W, strain MDH1 (second series), active compounds read low 1.01 | locus YKL085W, strain MDH1, active compounds read low 1.01 | locus YKL160W, strain elf1, active compounds read low 1 | locus YKL190W, strain CNB1, active compounds read low 1.02 | locus YKR001C, strain vps1, active compounds read low 1 | locus YKR026C, strain gcn3, active compounds read low 0.997 | locus YKR091W, strain srl3, active compounds read low 1 | locus YLL001W, strain dnm1, active compounds read low 1.01 | locus YLL026W, active compounds read low 0.99 | locus YLL041C, strain sdh2, active compounds read low 1.01 | locus YLR027C, strain aat2, active compounds read low 1 | locus YLR039C, strain RIC1, active compounds read low 1.05 | locus YLR058C, strain SHM2, active compounds read low 1.01 | locus YLR102C, strain apc9, active compounds read low 0.983 | locus YLR113W, strain HOG1, active compounds read low 0.999 | locus YLR221C, strain rsa3, active compounds read low 1.03 | locus YLR258W, strain gsy2, active compounds read low 1.01 | locus YLR262C, strain YPT6 (second series), active compounds read low 1.01 | locus YLR262C, strain YPT6, active compounds read low 1.07 | locus YLR268W, strain sec22, active compounds read low 1 | locus YLR320W, strain mms22, active compounds read low 0.999 | locus YLR330W, strain CHS5, active compounds read low 0.994 | locus YLR342W, strain FKS1 (second series), active compounds read low 1.02 | locus YLR342W, strain FKS1, active compounds read low 1 | locus YLR357W, strain rsc2, active compounds read low 0.971 | locus YLR370C, strain arc18, active compounds read low 1 | locus YLR371W, strain rom2, active compounds read low 0.982 | locus YLR384C, strain iki3, active compounds read low 0.986 | locus YLR418C, strain cdc73, active compounds read low 1.01 | locus YML016C, strain PPZ1, active compounds read low 0.987 | locus YML032C, strain rad52, active compounds read low 1.01 | locus YML120C, strain ndi1, active compounds read low 0.994 | locus YML124C, strain tub3, active compounds read low 0.994 | locus YMR058W, strain fet3, active compounds read low 0.999 | locus YMR078C, strain ctf18, active compounds read low 0.976 | locus YMR125W, strain sto1, active compounds read low 1 | locus YMR129W, active compounds read low 0.996 | locus YMR205C, strain PFK2, active compounds read low 1.02 | locus YMR223W, strain ubp8, active compounds read low 0.984 | locus YMR231W, strain pep5, active compounds read low 0.996 | locus YMR307W, strain GAS1, active compounds read low 0.96 | locus YNL067W, strain RPL9B, active compounds read low 1.04 | locus YNL071W, strain lat1, active compounds read low 1.01 | locus YNL183C, strain NPR1, active compounds read low 0.973 | locus YNL209W, strain ssb2, active compounds read low 1.01 | locus YNL233W, strain BNI4, active compounds read low 1.02 | locus YNL248C, strain rpa49, active compounds read low 0.984 | locus YNL250W, strain rad50, active compounds read low 0.978 | locus YNL271C, strain bni1, active compounds read low 0.987 | locus YNL298W, strain CLA4, active compounds read low 0.987 | locus YNL307C, strain MCK1, active compounds read low 1.02 | locus YNL322C, strain KRE1 (second series), active compounds read low 0.993 | locus YNR049C, strain mso1, active compounds read low 1 | locus YNR052C, strain pop2, active compounds read low 0.984 | locus YOL006C, strain TOP1, active compounds read low 1.06 | locus YOL012C, strain htz1 0.871 | locus YOL147C, strain pex11, active compounds read low 0.995 | locus YOR001W, strain rrp6, active compounds read low 1.01 | locus YOR061W, strain CKA2, active compounds read low 0.997 | locus YOR069W, strain VPS5, active compounds read low 0.99 | locus YOR070C, strain gyp1, active compounds read low 1.01 | locus YOR080W, strain dia2, active compounds read low 1.01 | locus YOR083W, strain WHI5, active compounds read low 1.01 | locus YOR106W, strain vam3, active compounds read low 1.04 | locus YOR136W, strain idh2, active compounds read low 0.985 | locus YOR144C, strain elg1, active compounds read low 0.997 | locus YOR184W, strain ser1, active compounds read low 1.03 | locus YOR231W, strain MKK1, active compounds read low 1.01 | locus YOR265W, strain rbl2, active compounds read low 1.01 | locus YOR270C, strain vph1, active compounds read low 1.22 | locus YOR290C, strain snf2, active compounds read low 1.02 | locus YOR316C, strain cot1, active compounds read low 0.983 | locus YPL051W, strain arl3, active compounds read low 1.01 | [1] 1.06 | locus YPL078C, strain atp4, active compounds read low 1.01 | locus YPL106C, strain sse1, active compounds read low 0.985 | locus YPL240C, strain hsp82, active compounds read low 0.995 | [2] 1.01 | locus YPL256C, strain CLN2, active compounds read low 1.06 | locus YPR119W, strain clb2, active compounds read low 0.996 | locus YPR141C, strain kar3, active compounds read low 0.982 | locus YPR163C, strain tif3, active compounds read low 0.997 | locus YPR167C, strain met16, active compounds read low 1.01 | strain wtn01, active compounds read low 0.984
